This passage reports composite z-score and z-score results from PubChem BioAssay.

The structures appear in SMILES notation. “And” between values parts separate entries of the source, which are not always exact repeats. Equal values may be shown once. The source made the active and inactive calls. Unless noted, the rule behind the calls is not given here.

Assay [1] is described as follows: anti-His antibody binders, primary screen, artefact control for SMM control protein annotation, biochemical, small-molecule microarray, 635 nm fluorescence (AID 1128).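 Note: score merges feature fluorescence with signal-to-noise for each printed compound spot.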 The note with it: anti-His Alexa647 antibody binding, higher = more signal.
Assay [2] deals with Human papillomavirus type 1a E7 protein (residues 1-88). The assay is described as follows: HPV1a E7 small-molecule binders, primary screen, biochemical, small-molecule microarray, residues 1-88, 635 nm (AID 1129). The note with it: small-molecule microarray binding, fluorescence 635 nm; higher = more signal.
Assay [3] addresses Focal adhesion kinase 1 (Homo sapiens) (UniProt Q05397). Nature of the assay: small-molecule microarray binders of FAK, primary screen, biochemical, 635/667 nm fluorescence, BSA, DTT (AID 1130).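 Note: composite of spot emission at 667 nm and signal to noise over triplicate slides.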 The note with it: PTK2 binding, 635 nm fluorescence, higher = more signal.
Assay [4] has as its system Fibrinogen (Alexa647-labelled). The assay is described as follows: fibrinogen binders on compound microarrays, profiling panel, artefact control for SMM control-protein annotation, biochemical, small-molecule microarray, 635/667 nm fluorescence (AID 1131).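 Note: z-score merges 667 nm fluorescence with per-spot signal-to-noise over triplicate slides.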 The note with it: fibrinogen-A647 binding fluorescence, higher = more signal.
The target of assay [5] is Follistatin (Homo sapiens) (UniProt P19883). Nature of the assay: follistatin binders on small-molecule microarrays, primary screen, biochemical, small-molecule microarray, 635/667 nm fluorescence (AID 1132). The note with it: FST binding, 635 nm fluorescence, higher = more signal.
The target of assay [6] is Fibroblast growth factor 2 (Homo sapiens) (UniProt P09038). Nature of the assay: FGF2 binders on small-molecule microarrays, primary screen, biochemical, small-molecule microarray, 635/667 nm fluorescence (AID 1133). The note with it: small-molecule microarray binding, FGF2, fluorescence 635/667; higher = more signal.
A short description of assay [7]: mitochondrial membrane potential change in A549 cells, profiling panel, cell-based, JC-1 fluorescence, basal, 24 h, 100 nL (AID 1138).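 Note: A549 lung adenocarcinoma cells under basal conditions with no added stimulus; test concentration not given here.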 The note with it: higher = more signal.
In another assay the test system is Lefty1. The assay is described as follows: Lefty1 binders on small-molecule microarrays, primary screen, biochemical, small-molecule microarray, 635/667 nm fluorescence (AID 1139). The note with it: small-molecule microarray binding, fluorescence 635/667; higher = more signal.
Assay [8] concerns wheat germ agglutinin (Triticum aestivum), Alexa647-labelled. Nature of the assay: wheat germ agglutinin binders on compound microarrays, profiling panel, artefact control for SMM control-protein annotation, biochemical, small-molecule microarray, 635/667 nm fluorescence (AID 1140).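 Note: score merges 667 nm feature emission with signal to noise over triplicate slides.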 The note with it: WGA-A647 binding, 635 nm fluorescence, higher = more signal.
Assay [9] deals with Luciferin 4-monooxygenase (Photinus pyralis) (UniProt P08659). The assay is described as follows: firefly luciferase enzyme inhibitors, primary screen, biochemical, luminescence, purified enzyme, 2006 set (AID 1141).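 Note: cell-free assay with purified firefly luciferase at 100 ng per well in PBS; test concentration not given here.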 The note with it: SteadyGlo luminescence, 30 min, higher = more signal, called active from +8 up or from −8 down.
For assay [10], the system named is Wnt5a (protein binding on small-molecule microarray). Nature of the assay: Wnt5a binders on small-molecule microarray, primary screen, biophysical, 635/667 nm fluorescence (AID 1142).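 Note: fluorescence read at 667 nm with signal to noise per printed feature.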 The note with it: 635 nm fluorescence, higher = more signal.
A short description of assay [11]: cell viability in Huh7 cells, primary screen, cytotoxicity control for HCV replication inhibitor project, CellTiter-Glo luminescence, basal, 48 h (AID 1143).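 Note: Huh7 hepatoma cells carrying a hepatitis C replication reporter with no stimulus; test concentration not given here.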 The note with it: Huh7 HCV replicon, higher = more signal, called active from +8 up or from −8 down.
Assay [12] is described as follows: P. aeruginosa biofilm formation inhibitors, primary screen, PAO1 strain, BacTiter-Glo luminescence, LB-PBS (AID 1144). The note with it: 12 h, higher = more signal.
Assay [13] is described as follows: CREB reporter modulators without forskolin, primary screen, cell-based, PC12, CRE-LacZ reporter, unstimulated (AID 1145). The note with it: no forskolin, luminescence, 4.5 h, higher = more signal, called active from +8 up or from −8 down.
Assay [14] in a line: CREB reporter modulators under forskolin, primary screen, cell-based, PC12, CRE-LacZ reporter, forskolin-stimulated (AID 1146).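 Note: PC12 cells with 6xCRE LacZ reporter stimulated by forskolin 10 µM; beta-galactosidase reporter signal reflecting CREB driven transcription.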 The note with it: luminescence, 4.5 h, higher = more signal, called active from +8 up or from −8 down.
Assay [15] deals with Streptavidin (Streptomyces avidinii) (UniProt P22629). Nature of the assay: streptavidin binders on small-molecule microarray, primary screen, artefact control for SMM compound annotation, biophysical, 635/667 nm fluorescence (AID 1147).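 Note: signal reflects streptavidin binding to arrayed compounds as a control protein.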 The note with it: streptavidin binding, higher = more signal.
Assay [16] in a line: small-molecule binders of probe aInhba, primary screen, biochemical, small-molecule microarray, 635/667 nm fluorescence (AID 1148).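 Note: score merges 667nm spot fluorescence with signal-to-noise for antibody binding to printed compounds.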 The note with it: higher = more signal.
The target of assay [17] is Torsin-1A (Homo sapiens) (UniProt O14656). Nature of the assay: torsin A binders from cell lysate, primary screen, small-molecule microarray, wild-type, 635/667 nm (AID 1149). The note with it: COS7 hTOR1A-WT lysate, 635 nm fluorescence, higher = more signal.
Assay [18] has the same target. Nature of the assay: small-molecule binders of mutant TOR1A in lysate, primary screen, cell lysate, small-molecule microarray, COS7 lysate, 635/667 nm fluorescence (AID 1150).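 Note: score pools 667 nm emission and signal to noise measuring lysate protein binding.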 The note with it: COS7 hTOR1A mutant lysate, 635 nm fluorescence, higher = more signal.
Assay [19] relates to Sonic hedgehog protein (Shh). Nature of the assay: small-molecule binders of Shh protein, primary screen, biochemical, small-molecule microarray, 635/667 nm fluorescence (AID 1151).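 Note: Shh protein binding to compounds spotted on small-molecule microarray slides; score combines spot fluorescence intensity with signal-to-noise across triplicate slides.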 The note with it: small-molecule microarray binding, 635 nm fluorescence; higher = more signal.

Sequence of Streptavidin (Streptomyces avidinii) (P22629 whole entry, looked up): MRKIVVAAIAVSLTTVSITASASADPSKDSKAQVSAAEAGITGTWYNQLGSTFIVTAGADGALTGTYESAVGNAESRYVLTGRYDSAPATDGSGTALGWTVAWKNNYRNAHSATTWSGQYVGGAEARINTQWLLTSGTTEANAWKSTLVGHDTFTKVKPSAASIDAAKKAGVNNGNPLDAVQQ
Sequence of Focal adhesion kinase 1 (Homo sapiens) (Q05397 whole entry, looked up): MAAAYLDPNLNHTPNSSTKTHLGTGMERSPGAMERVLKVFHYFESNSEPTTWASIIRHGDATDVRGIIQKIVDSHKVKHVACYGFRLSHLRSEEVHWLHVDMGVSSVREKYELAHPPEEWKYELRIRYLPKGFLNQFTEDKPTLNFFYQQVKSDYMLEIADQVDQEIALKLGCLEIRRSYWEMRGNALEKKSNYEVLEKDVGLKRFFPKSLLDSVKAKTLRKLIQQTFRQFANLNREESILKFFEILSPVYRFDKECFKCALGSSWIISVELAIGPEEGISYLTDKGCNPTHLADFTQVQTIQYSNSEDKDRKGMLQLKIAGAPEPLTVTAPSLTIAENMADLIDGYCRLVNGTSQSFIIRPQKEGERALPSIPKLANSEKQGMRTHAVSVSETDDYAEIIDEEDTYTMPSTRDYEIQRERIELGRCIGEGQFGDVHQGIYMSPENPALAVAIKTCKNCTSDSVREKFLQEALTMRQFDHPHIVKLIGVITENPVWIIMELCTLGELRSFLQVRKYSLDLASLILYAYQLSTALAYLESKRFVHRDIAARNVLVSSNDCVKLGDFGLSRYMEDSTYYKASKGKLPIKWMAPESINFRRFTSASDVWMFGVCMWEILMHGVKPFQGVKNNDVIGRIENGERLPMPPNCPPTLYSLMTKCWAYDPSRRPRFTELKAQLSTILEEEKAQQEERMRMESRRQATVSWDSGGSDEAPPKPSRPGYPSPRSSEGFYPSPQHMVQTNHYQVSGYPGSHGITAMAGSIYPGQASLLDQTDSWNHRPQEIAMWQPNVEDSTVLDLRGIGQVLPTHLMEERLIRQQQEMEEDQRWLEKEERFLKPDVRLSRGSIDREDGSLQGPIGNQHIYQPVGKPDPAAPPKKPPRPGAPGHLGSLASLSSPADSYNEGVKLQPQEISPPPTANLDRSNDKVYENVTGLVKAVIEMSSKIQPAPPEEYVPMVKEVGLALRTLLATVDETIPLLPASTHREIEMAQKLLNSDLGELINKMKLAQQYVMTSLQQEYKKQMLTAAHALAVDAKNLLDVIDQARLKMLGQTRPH
Sequence of Torsin-1A (Homo sapiens) (O14656 whole entry, looked up): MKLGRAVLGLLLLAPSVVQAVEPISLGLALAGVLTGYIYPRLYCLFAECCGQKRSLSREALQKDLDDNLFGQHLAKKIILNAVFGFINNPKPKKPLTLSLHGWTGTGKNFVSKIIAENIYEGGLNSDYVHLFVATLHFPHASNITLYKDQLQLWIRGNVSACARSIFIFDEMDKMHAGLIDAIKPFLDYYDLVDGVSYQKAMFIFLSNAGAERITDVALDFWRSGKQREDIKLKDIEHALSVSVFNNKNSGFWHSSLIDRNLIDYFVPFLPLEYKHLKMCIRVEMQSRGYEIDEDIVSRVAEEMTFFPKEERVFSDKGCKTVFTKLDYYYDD
Sequence of Luciferin 4-monooxygenase (Photinus pyralis) (P08659 whole entry, looked up): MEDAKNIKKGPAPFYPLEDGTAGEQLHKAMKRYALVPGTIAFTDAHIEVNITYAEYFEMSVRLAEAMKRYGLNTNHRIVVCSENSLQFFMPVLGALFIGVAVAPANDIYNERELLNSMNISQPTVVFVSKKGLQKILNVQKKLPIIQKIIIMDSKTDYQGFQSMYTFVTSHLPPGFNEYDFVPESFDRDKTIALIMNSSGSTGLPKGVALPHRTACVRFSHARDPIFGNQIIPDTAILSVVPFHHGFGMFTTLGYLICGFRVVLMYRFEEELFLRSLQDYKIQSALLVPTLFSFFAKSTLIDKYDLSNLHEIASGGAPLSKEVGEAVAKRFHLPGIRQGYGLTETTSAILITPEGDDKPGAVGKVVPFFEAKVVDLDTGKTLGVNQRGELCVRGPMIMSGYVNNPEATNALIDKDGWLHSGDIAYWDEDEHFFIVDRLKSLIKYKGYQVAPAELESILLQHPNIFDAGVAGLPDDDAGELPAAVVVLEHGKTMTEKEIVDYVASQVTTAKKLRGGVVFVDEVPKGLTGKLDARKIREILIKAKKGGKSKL
Sequence of Follistatin (Homo sapiens) (P19883 whole entry, looked up): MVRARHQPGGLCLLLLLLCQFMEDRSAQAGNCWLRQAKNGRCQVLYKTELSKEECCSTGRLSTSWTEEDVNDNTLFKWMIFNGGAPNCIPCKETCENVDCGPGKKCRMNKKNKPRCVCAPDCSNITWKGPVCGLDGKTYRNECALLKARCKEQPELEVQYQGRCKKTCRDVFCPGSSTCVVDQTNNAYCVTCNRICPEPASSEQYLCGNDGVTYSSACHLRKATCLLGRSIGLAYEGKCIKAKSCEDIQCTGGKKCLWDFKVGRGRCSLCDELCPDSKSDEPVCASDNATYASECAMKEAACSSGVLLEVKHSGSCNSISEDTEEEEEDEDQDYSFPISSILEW
Sequence of Fibroblast growth factor 2 (Homo sapiens) (P09038 whole entry, looked up): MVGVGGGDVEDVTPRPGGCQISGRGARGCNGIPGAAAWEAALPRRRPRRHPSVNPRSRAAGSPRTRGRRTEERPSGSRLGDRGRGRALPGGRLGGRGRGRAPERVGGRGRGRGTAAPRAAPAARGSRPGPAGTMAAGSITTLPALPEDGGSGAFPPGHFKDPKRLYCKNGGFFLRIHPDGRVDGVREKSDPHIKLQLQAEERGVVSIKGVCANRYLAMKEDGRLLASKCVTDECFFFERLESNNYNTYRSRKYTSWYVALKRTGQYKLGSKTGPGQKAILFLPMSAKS

As for `CCN1C(=O)[C@H]2[C@H]3[C@H](O)[C@H](O)CC(=NOC[C@@H](O)COCc4ccco4)[C@@H]3CC[C@H]2C1=O`, the composite z-score in assay [1] was -0.48 and 2.77; in assay [2], -1.11 and -1.61; in assay [3] it was -0.406 and -0.591; in [4], -0.852 and -0.943; in assay [5] it was 1.34 and -0.205; in assay [6], 1.66 and -0.129. For the same compound, the composite z-score with Lefty1 was 1.44 and 0.31; in [8] it was -0.559 and -0.746; in assay [10], 0.0867 and 0.192; in assay [15] it was -0.503 and -0.321; in assay [16] it was -0.324 and -0.15; with Torsin-1A (Homo sapiens) [17], 3.48 and 0.374. In addition, the composite z-score with Torsin-1A (Homo sapiens) [18] was 3.12 and 0.272; in assay [19], 2.1 and 1.78. The z-score in assay [7] is -0.254 and -1.57; in assay [9] it was -0.0037 (inactive) and 0.33 (inactive); in assay [11] it was 0.343 (inactive) and 0.422 (inactive); in assay [12], -1.34 (inactive) and -0.00909 (inactive); in [13], -0.746 (inactive) and 1.6 (inactive); in assay [14] it was 0.463 (inactive) and 0.503 (inactive).

As to `COC(=O)C1=C(C)N(Cc2ccccc2)C2=C3C(=O)N(c4ccccc4)C(=O)[C@@H]3[C@@](O)(C(=O)OC)C(=O)N2[C@@H]1c1ccccc1`, the composite z-score was 0.387 and 0.668 in assay [1]; 0.186 and 1.1 in [2]; 0.14 and 0.113 in assay [3]; 0.212 and 0.393 in [4]; 0.988 and 0.726 in [5]; 1.63 and 0.5 in assay [6]. In addition, the composite z-score in the assay on Lefty1 was 0.823 and 0.745; in assay [8], 0.0882 and 0.764; in [10], 0.297 and 0.678; in assay [15], 0.117 and 0.12; in [16], -0.024 and -0.0313; in the assay with Torsin-1A (Homo sapiens) [17], 0.801 and 0.365. In addition, the composite z-score with Torsin-1A (Homo sapiens) [18] is 0.516 and 0.533; in assay [19] it was 0.574 and 0.726. Besides, the z-score was 0.895 and 1.76 in assay [7]; -0.471 (inactive) and -1.33 (inactive) in assay [9]; -0.146 (inactive) and -1.82 (inactive) in assay [11]; 0.9 (inactive) in assay [12]; 2.72 (inactive) and -0.615 (inactive) in [13]; -0.718 (inactive) and -0.78 (inactive) in assay [14].

On to `C=CCN(Cc1ccccc1)C(=O)C1N(C(C)(C)CO)C(=O)C2C(C(=O)O)C3C=CC21O3` (stereo not given), for which the composite z-score in [1] is -1.67 and -0.97; in [2], -1.24 and -0.825; in [3], -0.571 and -1.31; in assay [4], -2.5 and -2.76; in assay [5], -2.21 and -1.21; in [6], -1.48 and -2.77. For the same compound, the composite z-score in the assay on Lefty1 was -2.57 and -1.65; in assay [8], -1.76 and -0.466; in assay [10], -0.578 and -0.945; in assay [15], -1.56 and -1.49; in assay [16] it was -0.231 and -0.213; in the assay with Torsin-1A (Homo sapiens) [17], -0.396 and -3.85. Further, the composite z-score with Torsin-1A (Homo sapiens) [18] was -1.19 and -2.15; in assay [19], -1.17 and -1.73. Further, the z-score in assay [7] was -0.188 and -0.414; in assay [9], 0.519 (inactive) and 1.45 (inactive); in assay [11] it was 0.283 (inactive) and 0.582 (inactive); in [12], 1.51 (inactive) and -1.52 (inactive); in [13], -0.224 (inactive) and -1.57 (inactive); in assay [14] it was -0.141 (inactive) and -0.418 (inactive).

Consider `COC(=O)C1=C(C)N(Cc2ccccc2)C2=C(C(C)=O)C[C@@](O)(C(=O)OC)C(=O)N2[C@@H]1c1ccccc1`, for which the composite z-score in [1] was 1.23 and -0.0396; in [2] it was 0.5 and 0.2; in assay [3], 0.271 and -0.209; in assay [4], -0.378 and 1.02; in assay [5], 0.247 and 0.12; in assay [6], 1.55 and 0.0618. Further, the composite z-score in the assay on Lefty1 is 1.18 and 0.158; in assay [8], -0.48 and 0.228; in assay [10], 0.491 and 0.0879; in assay [15], -0.192 and -0.271; in assay [16], 0.0212 and -0.0136; with Torsin-1A (Homo sapiens) [17] it was 1.39 and 0.336. Further, the composite z-score was 1.69 and -0.0069 in the assay with Torsin-1A (Homo sapiens) [18]; 1.74 and 0.806 in [19]. Besides, the z-score in assay [7] was 1.18 and 1.72; in assay [9] it was -0.458 (inactive) and -1.7 (inactive); in assay [11], -0.451 (inactive) and -1.18 (inactive); in assay [12], -2.16 (inactive); in assay [13] it was 3.35 (inactive) and 4.53 (inactive); in assay [14], -0.711 (inactive) and -0.239 (inactive).
